# Rows were chosen to be rich in hits. Some 6.9% of all compounds tested hit in one or more screens of this group.
# Her2 expr inh = Her2 kinase expression inhibition. P04626. 65,000 compounds, 0.69% hits. SKBR-3 HER2 protein level, AlphaScreen, 18-24 h; stronger effect = lower value. HER2 level % of control, % at 10 µM;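 active = HER2 level under 5% of the carrier-only control; inconclusive = no clear call, values can overlap the other calls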;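 also: 100% = DMSO carrier and 0% = 500 nM PU-H71 HSP90 inhibitor; lower value means stronger loss of Her2 protein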
# Target sequence (P04626 whole entry, looked up): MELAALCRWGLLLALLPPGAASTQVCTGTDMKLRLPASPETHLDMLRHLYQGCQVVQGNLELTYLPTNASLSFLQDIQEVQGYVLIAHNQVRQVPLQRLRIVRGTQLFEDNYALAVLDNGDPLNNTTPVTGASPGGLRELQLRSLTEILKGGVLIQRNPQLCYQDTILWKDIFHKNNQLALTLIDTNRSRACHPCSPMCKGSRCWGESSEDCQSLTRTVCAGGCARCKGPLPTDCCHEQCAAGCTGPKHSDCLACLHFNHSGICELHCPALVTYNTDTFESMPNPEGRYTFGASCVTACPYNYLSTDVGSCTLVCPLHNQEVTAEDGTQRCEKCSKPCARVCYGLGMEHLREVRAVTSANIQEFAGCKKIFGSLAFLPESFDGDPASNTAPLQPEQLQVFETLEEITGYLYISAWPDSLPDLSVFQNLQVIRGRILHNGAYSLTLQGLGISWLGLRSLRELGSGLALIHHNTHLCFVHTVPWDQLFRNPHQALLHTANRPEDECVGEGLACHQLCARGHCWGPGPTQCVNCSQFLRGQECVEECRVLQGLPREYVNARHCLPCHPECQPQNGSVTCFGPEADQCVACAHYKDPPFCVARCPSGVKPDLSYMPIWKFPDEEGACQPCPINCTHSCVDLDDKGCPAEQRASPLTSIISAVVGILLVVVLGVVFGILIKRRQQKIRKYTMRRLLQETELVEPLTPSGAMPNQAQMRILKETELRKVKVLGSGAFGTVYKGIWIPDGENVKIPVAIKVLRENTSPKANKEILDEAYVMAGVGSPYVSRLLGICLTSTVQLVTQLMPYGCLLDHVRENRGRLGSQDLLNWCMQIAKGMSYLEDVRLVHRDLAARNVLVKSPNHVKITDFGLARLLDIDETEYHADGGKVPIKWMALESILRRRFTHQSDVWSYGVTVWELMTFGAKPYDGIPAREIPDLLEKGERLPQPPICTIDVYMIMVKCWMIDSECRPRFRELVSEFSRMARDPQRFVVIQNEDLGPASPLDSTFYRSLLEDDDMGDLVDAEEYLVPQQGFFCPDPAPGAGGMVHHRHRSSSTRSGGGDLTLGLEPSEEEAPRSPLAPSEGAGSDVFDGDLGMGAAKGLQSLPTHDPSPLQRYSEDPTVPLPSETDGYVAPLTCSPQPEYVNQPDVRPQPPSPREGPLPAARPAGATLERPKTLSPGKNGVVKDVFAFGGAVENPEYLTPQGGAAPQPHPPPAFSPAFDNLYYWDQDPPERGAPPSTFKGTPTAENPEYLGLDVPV
# FXIIa inh mix = factor XIIa (human) inhibition, mixture screen; purified FXIIa, fluorogenic substrate, pooled mixtures; AID 684; inhibition, % at 5 µM; 62,000 compounds, 0.2% hits;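 also: 0% = enzyme without compound and 100% = no enzyme blank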
# FXIa inh mix = factor XIa (human) inhibition, mixture screen | purified FXIa, fluorogenic substrate, pooled mixtures | 62,000 compounds, 0.19% hits | inhibition, % at 5 µM | P03951;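 also: each value is inhibition by a whole ten-compound pool holding the compound; 0% = enzyme with no mixture and 100% = wells lacking enzyme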
# M1 agonist = activates the M1 muscarinic receptor | AID 626 | B-score at 10 µM | CHO-M1 cells, Fluo-4 calcium fluorescence, agonist mode; stronger effect = higher value | 64,000 compounds, 3% hits;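 active = fluorescence rise, raw or as B-score row- and column-corrected plate score, outside the 99.7% band of its plate's samples, either direction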
# JNK3 blocker = blocks human JNK3 kinase activity; P53779; purified JNK3 kinase activity, HTS; inhibition, % at 8 µM; 60,000 compounds, 0.61% hits; in the data active = inhibition above about 17%;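 also: 0% = DMSO and 100% = reference inhibitor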
# M1 antag = antagonists of rat M1 muscarinic receptor. CHO-M1 cells, Fluo-4 calcium, ACh EC80 antagonist mode; stronger effect = lower value. B-score at 10 µM. 64,000 compounds, 3.4% hits. AID 628;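 active = calcium fluorescence response, raw or row-and-column corrected B-score, differing from the plate sample mean either way at a set confidence level, mostly lower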
# M1 ag confirm = confirmation of rat M1 muscarinic receptor agonists; AID 1488; 1,700 compounds, 19% hits; CHO-M1 cells, Fluo-4 calcium fluorescence, agonist mode; actives lie on both sides; fluorescence change (max-min) at 10 µM; shares compounds with M1 agonist;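 active = fluorescence change differs from the solvent-only DMSO control mean at a set confidence level in both duplicate runs; inconclusive = differs from solvent-only control mean in just one of two runs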;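 also: an EC20 dose of acetylcholine follows compound addition during the same imaging run; raw fluorescence intensity difference in instrument units with no normalization to controls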
# M4 ag counter = rat M4 muscarinic agonism, M1 counter-screen; shares compounds with M1 agonist; CHO M4/Gqi5 cells, Fluo-4 calcium fluorescence, agonist mode; actives lie on both sides; fluorescence change (max-min) at 10 µM; 1,700 compounds, 9% hits; AID 1741;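 active = fluorescence change differing from the plate's solvent-only control wells at 99.7% confidence in both duplicates, whether higher or lower; inconclusive = differs from solvent controls in only one of two duplicates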
# An asterisk follows results filed as active; ? = inconclusive; / = no result shown. Rule as the data show it, unless noted: active = inhibition above about 20% (passing the limit was not always enough); inactive = the rest.
SMILES,Her2 expr inh,FXIIa inh mix,FXIa inh mix,M1 agonist,JNK3 blocker,M1 antag,M1 ag confirm,M4 ag counter
CSc1nnc(C2CCNCC2)n1C,59,-1,7,-0.29,-4,-0.027,/,/
Cc1ccccc1-n1c(O)c(C=Nc2ccc3c(c2)OCO3)c(=O)[nH]c1=O,109,3,-11,7.5*,-4,0.02,/,/
C[C@H]1OC[C@@H](C[N+](C)(C)C)O1,117,2,6,48*,-6,-9.7*,527*,220*
CCn1c(O)c(C(=O)CC2NCCc3ccccc32)c(=O)n(CC)c1=S (centres undefined),-17*,/,/,-0.48,-2,-1.5,/,/
CC(C)OC(=O)c1c(N)n(CC2CCCO2)c2nc3ccccc3nc12 (centres undefined),106,-6,-19,0.28,10,0.036,/,/
COc1ccccc1-n1c(O)c(C=NCc2ccc3c(c2)OCO3)c(=O)[nH]c1=O,99,9,3,0.12,3,0.33,/,/
COc1ccc2c(c1)c(C(=O)CN1CCN(C)CC1)c(C)n2Cc1ccccc1,99,9,3,2.6*,-1,-0.47,?,-71
CC(C(=O)c1c[nH]c2ccccc12)N1CCc2ccccc2C1 (centres undefined),65,2,6,0.13,-2,-0.55,/,/
CCN(CC)c1ccc(N=Cc2c(O)n(-c3ccccc3C)c(=O)[nH]c2=O)cc1,101,3,4,22*,-7,-0.55,46,17
Cn1c(=O)cc(OCC(=O)N2CCN(Cc3ccc4c(c3)OCO4)CC2)c2ccccc21,109,7,10,0.49,6,0.0097,/,/
O=C(CCN1C(=O)COc2ccccc21)N1CCC2(CC1)OCCO2,126,6,3,0.73,-9,-1.7,/,/
C=C(C)c1cccc(C(C)(C)NC(=O)NC2CN3CCC2CC3)c1 (centres undefined),101,3,-2,/,0,/,/,/
Nc1c(C(=O)OC2CCCCC2)c2nc3ccccc3nc2n1CC1CCCO1 (centres undefined),120,1,-19,4.1*,5,0.2,-8.5,-46
Cc1ccc(S(=O)(=O)Nc2cc(C(=O)N3CCC4(CC3)OCCO4)ccc2N2CCCCC2)cc1,78,26,8,2.8*,-4,-0.42,-9.9,-20
CCC(=NCCN1CCCCC1)c1c(O)n(C)c(=O)n(C)c1=O,128,/,/,-0.35,0,-0.37,/,/
Cn1cc(C(=O)N2CCC3(CC2)OCCO3)c2c3ccccc3n(C)c2c1=O,81,10,6,-0.089,-4,0.0014,/,/
CCCCCn1c(N)c(C(=O)NCCN2CCOCC2)c2nc3ccccc3nc21,37,3,1,0.44,-1,-0.022,/,/
CCOc1ccc(-n2c(O)c(C=NCCN3CCNCC3)c(=O)[nH]c2=O)cc1,98,3,4,0.55,7,-0.032,/,/
O=C(O)c1cc2ccccc2oc1=O,96,1,-2,-1.1,6,-0.34,/,/
CCCCCCn1c(N)c(C(=O)NCCN2CCOCC2)c2nc3ccccc3nc21,-5.8*,0,-8,0.78,-1,0.21,/,/
CCOC(=O)C1CCN(/C=C2/C(=O)NC(=O)N(c3ccc(OCC)cc3)C2=O)CC1,127,-19,-2,-3.3*,-4,-0.13,-7,-23
CCOC(=O)c1cc(C)n(CCc2cnc[nH]2)c1C,102,/,/,0.0039,-1,-0.39,/,/
O=C(C1CCN(c2nc3ccc(Br)cc3s2)CC1)N1CCC2(CC1)OCCO2,128,-26,8,7.8*,4,-5.5*,/,/
CN1CCN(c2ccc(C(N)=O)cc2N)CC1,-20*,1,9,0.61,-3,-0.45,/,/
O=C1CCCC2C3CCCN4CCCC(CN12)C34 (centres undefined),91,2,1,-2.5*,4,-0.23,-11,-45
SMILES,Her2 expr inh,FXIIa inh mix,FXIa inh mix,M1 agonist,JNK3 blocker,M1 antag,M1 ag confirm,M4 ag counter
CN1CCN(C(=O)OC2c3nccnc3C(=O)N2c2ccc(Cl)cn2)CC1 (centres undefined),75,2,8,0.00076,-3,-0.0062,/,/
CCCCn1c(NC(=O)c2ccco2)c(C(=O)OCC)c2nc3ccccc3nc21,80,3,-1,6.6*,6,-0.37,24,?
O=C1NC(=O)C2(Cc3c(nc4ccccn4c3=O)N3CCCCCC32)C(=O)N1Cc1ccccc1 (centres undefined),63,9,8,12*,5,0.26,-11,-22
CCC(=NCc1ccc2c(c1)OCO2)c1c(O)n(C)c(=O)n(C)c1=O,124,2,-2,2.9*,7,-0.61,12,-35
COc1ccc(C2C(C(=O)N3CCC4(CC3)OCCO4)CC(=O)N2c2ccc(OC)cc2)cc1 (centres undefined),69,0,8,-0.13,/,0.091,/,/
Cn1c(C(=O)O)c(CC(=O)N2CCN(Cc3ccccc3)CC2)c2ccccc21,95,6,5,-0.11,-4,-2.2,/,/
CCOC(=O)C1C2c3ccccc3O[C@@]1(C)N=C1SCC(=O)N12 (some centres undefined),92,6,0,-0.17,3,1.1*,/,/
Cc1nc2c(c(C)nn2-c2ccccc2)c(C)c1CCC(=O)N1CCC2(CC1)OCCO2,77,5,0,-1,-2,0.096,/,/
CC(C)[C@@]1(NC(=O)[C@@H]2C=C3c4cccc5[nH]cc(c45)C[C@H]3N(C)C2)O[C@@]2(O)[C@@H]3CCCN3C(=O)[C@H](Cc3ccccc3)N2C1=O,90,5,4,60*,-6,0.73,/,/
CCC(C)N1C(=O)NC(=O)C2(Cc3c(ccc4ccccc34)N(C)C2)C1=O (centres undefined),82,0,3,13*,0,-2.1,?,?
Cn1c2ccccc2c2c(C(=O)N3CCC4(CC3)OCCO4)cn(C3CCCCC3)c(=O)c21,84,2,-4,4.3*,/,-0.67,-14,-54
CC(=O)[C@@]1(O)CC[C@H]2[C@@H]3CC=C4C[C@@H](O)CC[C@]4(C)[C@H]3CC[C@@]21C,105,5,3,-0.21,3,-0.61,/,/
CC1=C(C(=O)N2CCC3(CC2)OCCO3)C2(CCC(C)CC2)OC1=O (centres undefined),103,36,10,0.036,-7,0.088,/,/
O=C(c1cccs1)C1CN2CCC1CC2 (centres undefined),89,5,6,8.4*,0,-5.5*,32,15
O=C(O)C1CN2CCC1CC2 (centres undefined),87,7,8,13*,-6,-0.16,233*,-34
